Screening data as filed in PubChem.
pPAFAH inh: pPAFAH enzyme inhibitors, primary screen, biochemical, fluorescence polarization, human. Platelet-activating factor acetylhydrolase (Homo sapiens), Q13093. recombinant pPAFAH, FP-rhodamine probe fluorescence polarization. inhibition, % at 3.39 µM. actives 1.5% (n = 330,000). AID 463082, 2010;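 active = inhibition above the mean inhibition across the screen plus 3 SD, cut at about 25% in these data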;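 note: inhibitors block binding of the rhodamine activity-based probe so polarization drops; 0% = enzyme with DMSO and 100% = wells lacking pPAFAH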
Fam108B counter: mouse Fam108B serine hydrolase inhibitors, primary screen, counter-screen for RBBP9 inhibitor project, biochemical, fluorescence polarization; recombinant Fam108B, FP-Rh probe fluorescence polarization; inhibition, % at 9.51 µM; actives 0.33% (n = 300,000); AID 1947, 2009;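 active = inhibition above the screen mean inhibition plus 3 SD, computed separately per campaign, cut at about 18% in these data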;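 note: inhibitors lower polarization as less probe binds the enzyme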
PME-1 inh: PME-1 inhibitors via competitive probe labeling, primary screen, biochemical, fluorescence polarization, FP-Rh probe, HTS; Protein phosphatase methylesterase 1 (Homo sapiens), Q9Y570; recombinant PME-1; inhibition, % at 5.9 µM; actives 0.53% (n = 320,000); AID 2130, 2009;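 active = inhibition above the campaign mean of all compounds plus 3 SD, cut at about 26% in these data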;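 note: competitive labeling of PME-1 active site by serine hydrolase directed probe; 0% = PME-1 with DMSO and 100% = wells lacking PME-1 enzyme; inhibitors block probe labeling so polarization falls and inhibition rises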
Target sequence (Q9Y570 whole entry, looked up): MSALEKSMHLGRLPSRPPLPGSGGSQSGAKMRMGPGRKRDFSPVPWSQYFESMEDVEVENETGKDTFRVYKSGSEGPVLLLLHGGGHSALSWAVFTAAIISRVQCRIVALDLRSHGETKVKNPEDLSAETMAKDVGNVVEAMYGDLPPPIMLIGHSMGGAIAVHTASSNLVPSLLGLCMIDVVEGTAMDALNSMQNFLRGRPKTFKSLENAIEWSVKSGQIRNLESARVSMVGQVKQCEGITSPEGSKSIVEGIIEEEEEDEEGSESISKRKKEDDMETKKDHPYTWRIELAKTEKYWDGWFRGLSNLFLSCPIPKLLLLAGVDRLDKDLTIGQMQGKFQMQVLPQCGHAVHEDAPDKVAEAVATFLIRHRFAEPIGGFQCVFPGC
PAFAH1B2 FP inh: PAFAH1B2 enzyme inhibitors, primary screen, biochemical, fluorescence polarization, human | recombinant PAFAH1B2, FP-rhodamine activity probe | actives 1.2% (n = 340,000) | inhibition, % at 3.39 µM | Platelet-activating factor acetylhydrolase IB subunit alpha2 (Homo sapiens), P68402 | AID 492953, 2010;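 active = inhibition above the mean of all tested compounds plus 3 SD, cut at about 24% in these data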;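 note: 0% = enzyme with DMSO and 100% = wells lacking PAFAH1B2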
PAFAH1B3 inh: PAFAH1B3 enzyme inhibitors, primary screen, biochemical, fluorescence polarization, human; Platelet-activating factor acetylhydrolase IB subunit alpha1 (Homo sapiens), Q15102; recombinant PAFAH1B3, FP-rhodamine probe; inhibition, % at 3.39 µM; actives 0.28% (n = 340,000); AID 492972, 2010;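 active = inhibition above the screen-wide average of all tested compounds plus 3 SD, cut at about 25% in these data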;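 note: 0% = enzyme with DMSO only and 100% = wells lacking PAFAH1B3 protein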
Target sequence (Q15102 whole entry, looked up): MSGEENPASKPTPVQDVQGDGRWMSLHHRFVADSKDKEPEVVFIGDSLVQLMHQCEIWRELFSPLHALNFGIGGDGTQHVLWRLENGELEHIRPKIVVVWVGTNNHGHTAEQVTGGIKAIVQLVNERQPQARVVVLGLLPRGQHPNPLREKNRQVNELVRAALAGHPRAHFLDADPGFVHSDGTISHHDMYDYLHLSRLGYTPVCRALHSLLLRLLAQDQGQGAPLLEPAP
PAFAH2 inh: PAFAH2 enzyme inhibitors, primary screen, biochemical, fluorescence polarization, human | Platelet-activating factor acetylhydrolase 2, cytoplasmic (Homo sapiens), Q99487 | recombinant PAFAH2, FP-rhodamine activity probe | inhibition, % at 3.39 µM | actives 0.99% (n = 340,000) | AID 492956, 2010;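 active = inhibition above the mean over all tested compounds plus 3 SD, cut at about 30% in these data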;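 note: inhibitors block probe labeling of enzyme so polarization drops; 0% = enzyme with DMSO and 100% = wells lacking PAFAH2 protein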
PAFAH2 confirm: PAFAH2 enzyme inhibitors, confirmation, biochemical, fluorescence polarization, human; shares compounds with PAFAH2 inh; recombinant PAFAH2, FP-rhodamine activity probe; inhibition, % at 3.39 µM; actives 65% (n = 2,300); AID 493030, 2011;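 active = mean inhibition over three repeats above a set limit taken from the earlier primary screen, cut at about 30% in these data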;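 note: inhibitor blocks binding of rhodamine activity probe so polarization falls; 0% = enzyme with DMSO and 100% = wells lacking PAFAH2 protein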
* hit, by the source's call; / = not tested or not shown. Only some compounds are listed: those with a hit (about 2.9% of all), similar ones and a draw of the others.

SMILES | pPAFAH inh | Fam108B counter | PME-1 inh | PAFAH1B2 FP inh | PAFAH1B3 inh | PAFAH2 inh | PAFAH2 confirm
CC(C)C(=O)N[C@@H]1c2ccccc2CC[C@H]1OCc1ccccc1 | -4 | / | / | 1 | 0 | 5 | /
CCOc1ccc(CCNC(=O)COC(=O)/C=C/c2ccc(C)o2)cc1OCC | 6 | -1 | 2 | -2 | -2 | 4 | /
COc1ccc(NC2CC(=O)N(c3ccccc3)C2=O)cc1 (stereo not given) | 0 | 8 | -4 | 7 | 4 | 41* | 2
CC(=O)Nc1ccc(C=CC=Cc2cccc([N+](=O)[O-])c2)cc1 | / | / | / | 2 | 8 | -2 | /
CC(=O)c1cccc(NC(=O)COC(=O)c2ccc3c(c2)OCCO3)c1 | 7 | 2 | -1 | 3 | 8 | 84* | 71*
NC(=O)Nc1ccc(C(=O)OCC(=O)NC2CCCCC2)cc1 | 4 | 1 | -8 | 0 | 9 | 81* | 80*
O=C(COC(=O)c1ccco1)Nc1cc(S(=O)(=O)N2CCCCC2)ccc1Cl | 1 | / | / | 3 | 5 | 55* | 46*
O=C(c1cccc(N2C(=O)C3C4C=CC(C4)C3C2=O)c1)N1CCN(c2ccccc2F)CC1 (stereo not given) | 2 | 0 | -4 | 4 | 4 | 6 | /
O=C(NCc1cccc(F)c1)C1CCC(=O)N(C2CCCC2)C1 (stereo not given) | 3 | 1 | -2 | 3 | 16 | 5 | /
O=C(COC(=O)/C=C/c1ccc(C(F)(F)F)cc1)NCC1CCCCC1 | 3 | -1 | 0 | 3 | 2 | 30* | 22
CCCN(CC1CCCO1)C(=O)CCc1nnc(CCc2ccc(OC)cc2)o1 (stereo not given) | -1 | 1 | 1 | 7 | 8 | 7 | /
COc1ccc(-c2nnc(SCCC(=O)O)n2-c2ccccc2)cc1 | 3 | 3 | 1 | 3 | 3 | 10 | /
Cc1cc(C)c(S(=O)(=O)N2CCN(C(=O)N3CCCCC3)CC2)c(C)c1 | 1 | -1 | 0 | -3 | 8 | 34* | 30*
CCN1C(=O)N/C(=C/c2ccc(C)o2)C1=O | 0 | -3 | 0 | 2 | 1 | 0 | /
O=C(COC(=O)c1ccc(O)cc1)Nc1ccc2c(c1)OCCO2 | 16 | / | / | -5 | 5 | 78* | 69*
Cc1ccc(N=Nc2c(O)ccc3n[nH]nc23)cc1 | / | / | / | 8 | 2 | 30* | 23
Cc1ccc(C(=O)OCC(=O)N2CCc3ccccc32)cc1 | 3 | -2 | -3 | 0 | 4 | 63* | 63*
COc1cc(C)nc(N(C)C(C)=O)n1 | -5 | 3 | 0 | 0 | -1 | -2 | /
Cc1cc(C(=O)OCC(=O)Nc2ccccc2C#N)c(C)o1 | / | / | / | 1 | 2 | 43* | 32*
O=[N+]([O-])c1ccc(O)c(/C=N/n2c(CO)nc3ccccc32)c1 | 1 | 4 | 2 | 9 | 10 | 5 | /
CC(C)(C)NC(=O)COC(=O)/C=C/c1ccc(F)cc1 | 5 | 0 | 9 | 0 | 9 | 65* | 47*
COc1ccc(NC(=O)Cc2ccc(Cl)cc2)cc1S(=O)(=O)N1CCCCC1 | 7 | / | -1 | 10 | -4 | -4 | /
NC(=O)COc1c(-c2ccc(Br)o2)oc2ccccc2c1=O | 2 | 7 | -6 | -2 | 1 | 31* | 4
CCc1ccc2nc(Nc3ccc(OC)cc3OC)c(C#N)cc2c1 | -1 | 3 | -1 | / | / | / | /
Cc1cc(NC(=O)Cn2cc([N+](=O)[O-])cn2)no1 | 4 | -1 | -1 | 2 | 8 | -2 | /
SMILES | pPAFAH inh | Fam108B counter | PME-1 inh | PAFAH1B2 FP inh | PAFAH1B3 inh | PAFAH2 inh | PAFAH2 confirm
CN1CCN(S(=O)(=O)c2cccc(C(=O)N(c3ccccn3)C3CCCCC3)c2)CC1 | 5 | 0 | 2 | 4 | 14 | 5 | /
CCN(CC)S(=O)(=O)c1cccc(NC(=O)COC(=O)/C=C/c2cccs2)c1 | 9 | -4 | 3 | 3 | -5 | 67* | 58*
O=[N+]([O-])c1cc(-c2nnc(N3CCOCC3)c3ccccc23)ccc1N1CCOCC1 | 5 | -7 | 5 | 5 | 7 | -4 | /
Cc1cc(C)n(-c2ccc(C(=O)OCC(=O)Nc3cc(S(C)(=O)=O)ccc3Cl)cc2)n1 | 23 | / | 1 | 2 | 8 | 36* | 29
COc1ccc(NC(=O)c2nc[nH]c2C(=O)N[C@@H](CC(C)C)C(=O)OC(C)(C)C)cc1 | -2 | -16 | 1 | 3 | -3 | 0 | /
O=C(Nc1nnc(SCc2ccccc2Cl)s1)C1COc2ccccc2O1 (stereo not given) | 5 | -1 | -7 | 11 | 5 | 52* | 41*
COC(=O)[C@@]12CCCCN1[C@H](c1ccc(-c3ccc(C(C)=O)cc3)c(OC)c1)[C@@H]1C(=O)N(C)C(=O)[C@@H]12 | 0 | -5 | -4 | 5 | 6 | -3 | /
CCCC1OC23CCCCC2C(C#N)(C(=N)O3)C1(C#N)C#N (stereo not given) | 13 | -1 | 5 | 15 | 21 | 30* | 0
CN(C)CCNC(=O)c1cc2c(=O)n(C)c3ccccc3c2n1C | -6 | 3 | 2 | 2 | 11 | 47* | 2
CC(=O)c1cccc(NC(=O)COC(=O)C2=COCCO2)c1 | 2 | -4 | -1 | 1 | 2 | 44* | 38*
Cc1c(NS(=O)(=O)c2cccc(C(=O)OCC(=O)N(C)C3CCCCC3)c2)c(=O)n(-c2ccccc2)n1C | 5 | -5 | 0 | 2 | 2 | 34* | 21
Cc1ccccc1C(=O)Nc1ccc(C(=O)NNC(=O)CCCOc2ccc(Cl)cc2Cl)cc1 | 4 | -7 | -3 | 0 | -4 | -2 | /
O=C(O)C(C(=O)/C=C/c1ccco1)=C1SCCS1 | 24 | -4 | -2 | 6 | 4 | 12 | /
Cc1ccc(/C=C/C(=O)OCC(=O)Nc2cccc(S(=O)(=O)N(C)C)c2)o1 | 6 | 2 | 2 | 3 | -1 | 67* | 39*
CCc1cccc(OCC(=O)Nc2ccc(S(=O)(=O)N3CCCC3)cc2)c1 | 5 | -1 | -1 | -3 | -3 | 0 | /
Cc1ccc(NC(=O)COC(=O)c2ccc3c(c2)OCCO3)cc1S(=O)(=O)N1CCOCC1 | 9 | 0 | 9 | -2 | 4 | 81* | 74*
